The sequences below were run against T1, ETS2 (Homo sapiens, UniProt P15036 1-469) (assay: DAPPL (digital affinity profiling via proximity ligation, sequencing); 10 mM Tris-HCl pH 7.5, 50 mM NaCl, 1 mM DTT, 4% glycerol, room temperature, 30 min; GST-TFs on glutathione beads, 16-mer random dsDNA library, 0.1% formaldehyde crosslink after washing; high values mean tight binding). Conditions: protein: recombinant; tags: N-terminal GST; dsDNA, one strand shown.
T1 sequence: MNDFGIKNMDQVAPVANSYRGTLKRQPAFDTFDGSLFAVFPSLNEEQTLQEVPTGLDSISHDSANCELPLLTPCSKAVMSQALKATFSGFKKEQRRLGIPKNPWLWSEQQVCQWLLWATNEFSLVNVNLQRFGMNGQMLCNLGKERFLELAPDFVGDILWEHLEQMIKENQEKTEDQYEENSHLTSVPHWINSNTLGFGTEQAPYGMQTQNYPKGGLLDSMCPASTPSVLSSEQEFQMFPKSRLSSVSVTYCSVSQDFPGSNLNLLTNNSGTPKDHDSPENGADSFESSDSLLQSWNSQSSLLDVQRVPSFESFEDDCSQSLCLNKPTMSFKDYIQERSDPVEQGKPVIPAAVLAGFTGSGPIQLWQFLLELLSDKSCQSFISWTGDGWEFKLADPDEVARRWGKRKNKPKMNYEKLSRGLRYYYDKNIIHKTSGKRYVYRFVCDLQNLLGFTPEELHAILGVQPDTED
Summary of the method: (§1)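 In yeast, human transcription factors were expressed with a GST fusion, then pulled down on glutathione beads and given DNA barcodes. Pooled with a tag-only sample, they were exposed to 200 nmole of a 16-mer random double-stranded DNA library (Tris/NaCl/DTT/glycerol buffer, room temperature, 30 min), washed, crosslinked with 0.1% formaldehyde, proximity-ligated using BsaI/T4 ligase for 1 h at 37 °C, PCR-amplified and read on an Illumina NextSeq500. Each hexamer's frequency of reads for a factor, divided by the matching frequency for the tag-only sample, gives the binding signal.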

| Sequence | binding signal |
| --- | --- |
| ACGATA | 1.25 fold enrichment (6-mer frequency, TF over GST control) |
| TGTCCT | 1.47 fold enrichment (6-mer frequency, TF over GST control) |
| TGCCAT | 1.05 fold enrichment (6-mer frequency, TF over GST control) |
| AATCAT | 1.11 fold enrichment (6-mer frequency, TF over GST control) |
| CTCGGC | 1.31 fold enrichment (6-mer frequency, TF over GST control) |
| CAAGCA | 1.25 fold enrichment (6-mer frequency, TF over GST control) |
| AAACTG | 1.08 fold enrichment (6-mer frequency, TF over GST control) |
| GCTCAT | 1.26 fold enrichment (6-mer frequency, TF over GST control) |
| ACAAGC | 1.18 fold enrichment (6-mer frequency, TF over GST control) |
| CATCAC | 1.12 fold enrichment (6-mer frequency, TF over GST control) |
| AAGCAC | 1.17 fold enrichment (6-mer frequency, TF over GST control) |
| CCCCTG | 1.21 fold enrichment (6-mer frequency, TF over GST control) |
| AACGGC | 1.22 fold enrichment (6-mer frequency, TF over GST control) |
| CCTTTG | 1.32 fold enrichment (6-mer frequency, TF over GST control) |
| CGCCGC | 1.2 fold enrichment (6-mer frequency, TF over GST control) |
| ACACAT | 1.27 fold enrichment (6-mer frequency, TF over GST control) |
| TAAGCC | 1.15 fold enrichment (6-mer frequency, TF over GST control) |
| TGCACG | 1.15 fold enrichment (6-mer frequency, TF over GST control) |
| ACCCCA | 1.15 fold enrichment (6-mer frequency, TF over GST control) |
| TGAATG | 1.25 fold enrichment (6-mer frequency, TF over GST control) |

The sequences below were run against T2, SPDEF (Homo sapiens, UniProt O95238 1-335) in the same assay as above. Conditions: protein: recombinant; tags: N-terminal GST; dsDNA, one strand shown.
T2 sequence: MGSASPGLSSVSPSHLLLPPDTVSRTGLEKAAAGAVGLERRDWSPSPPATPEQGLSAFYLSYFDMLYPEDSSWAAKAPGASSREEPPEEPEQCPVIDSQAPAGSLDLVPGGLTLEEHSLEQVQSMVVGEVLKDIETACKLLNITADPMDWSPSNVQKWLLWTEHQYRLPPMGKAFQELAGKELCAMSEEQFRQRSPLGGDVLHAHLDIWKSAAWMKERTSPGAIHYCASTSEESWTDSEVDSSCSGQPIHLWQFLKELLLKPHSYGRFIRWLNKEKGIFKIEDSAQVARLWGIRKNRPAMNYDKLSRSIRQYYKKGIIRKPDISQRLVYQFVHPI
Summary of the method: as §1

| Sequence | binding signal |
| --- | --- |
| CCCCAC | 1.2 fold enrichment (6-mer frequency, TF over GST control) |
| GTATGC | 1.18 fold enrichment (6-mer frequency, TF over GST control) |
| TCATTA | 1.06 fold enrichment (6-mer frequency, TF over GST control) |
| TCCCTG | 1.19 fold enrichment (6-mer frequency, TF over GST control) |
| ACTAAG | 1.16 fold enrichment (6-mer frequency, TF over GST control) |
| ACACCC | 1.21 fold enrichment (6-mer frequency, TF over GST control) |
| TCCCGA | 1.37 fold enrichment (6-mer frequency, TF over GST control) |
| CACCTC | 1.17 fold enrichment (6-mer frequency, TF over GST control) |
| AATTCA | 1.24 fold enrichment (6-mer frequency, TF over GST control) |
| GCCTAT | 1.27 fold enrichment (6-mer frequency, TF over GST control) |
| CACCAT | 1.02 fold enrichment (6-mer frequency, TF over GST control) |
| CTTTCG | 1.22 fold enrichment (6-mer frequency, TF over GST control) |
| GTACAC | 1.2 fold enrichment (6-mer frequency, TF over GST control) |
| CTCGAA | 1.11 fold enrichment (6-mer frequency, TF over GST control) |
| CTTACG | 1.1 fold enrichment (6-mer frequency, TF over GST control) |
| TATACC | 1.26 fold enrichment (6-mer frequency, TF over GST control) |
| GGACAT | 1.43 fold enrichment (6-mer frequency, TF over GST control) |
| TAGGAA | 1.11 fold enrichment (6-mer frequency, TF over GST control) |
| GATTTC | 1.66 fold enrichment (6-mer frequency, TF over GST control) |
| ACCTCA | 1.09 fold enrichment (6-mer frequency, TF over GST control) |
| ACGATA | 1.13 fold enrichment (6-mer frequency, TF over GST control) |
| TGTCCT | 1.79 fold enrichment (6-mer frequency, TF over GST control) |
| TGCCAT | 1.19 fold enrichment (6-mer frequency, TF over GST control) |
| AATCAT | 1.07 fold enrichment (6-mer frequency, TF over GST control) |
| CTCGGC | 1.22 fold enrichment (6-mer frequency, TF over GST control) |
| CAAGCA | 1.06 fold enrichment (6-mer frequency, TF over GST control) |
| AAACTG | 1.02 fold enrichment (6-mer frequency, TF over GST control) |
| GCTCAT | 1.12 fold enrichment (6-mer frequency, TF over GST control) |
| ACAAGC | 1 fold enrichment (6-mer frequency, TF over GST control) |
| CATCAC | 1.15 fold enrichment (6-mer frequency, TF over GST control) |

From article PMC7862700, “An all-to-all approach to the identification of sequence-specific readers for epigenetic DNA modifications on cytosine”
